# Source: PubChem
# Sampled rows, rich in hits. Any-hit rate of the full collection: about 5.8%.
# PINK1 expr mod: changes PINK1 expression; PINK1 immunofluorescence, high-content cytometry, 24 h; 0.2% of 410,000 active; Potency, µM (titrated, usually from 76.6 µM), usual class: activators; active = well fitted activation curve with a large enough effect; inconclusive = small, poorly fitted or top-dose-only effect; cell line not stated here; also: nearly all actives have a fitted effect of over 65% in size
#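 PINK1 protein level read as immunofluorescence by microplate cytometer in a fixed, stained stable cell line after 24 h exposure to five compound concentrations, with CCCP as control.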
# MCF10A rereplic: inducers of DNA re-replication in MCF 10A breast cells; AID 624296; Potency, µM (titrated, usually from 46.1 µM), hits mostly activators; 2.9% of 350,000 active; MCF 10A DNA re-replication, Hoechst nuclear intensity, 48 h; also: nearly all actives have a fitted effect of over 50% in size
# 12-LOX inh: blocks human arachidonate 12S-lipoxygenase; purified 12hLO, xylenol orange hydroperoxide absorbance; Potency, µM (doses to about 108 µM), usual class: inhibitors; 1.1% of 580,000 active; AID 1671190
# Target sequence (P18054 whole entry, looked up): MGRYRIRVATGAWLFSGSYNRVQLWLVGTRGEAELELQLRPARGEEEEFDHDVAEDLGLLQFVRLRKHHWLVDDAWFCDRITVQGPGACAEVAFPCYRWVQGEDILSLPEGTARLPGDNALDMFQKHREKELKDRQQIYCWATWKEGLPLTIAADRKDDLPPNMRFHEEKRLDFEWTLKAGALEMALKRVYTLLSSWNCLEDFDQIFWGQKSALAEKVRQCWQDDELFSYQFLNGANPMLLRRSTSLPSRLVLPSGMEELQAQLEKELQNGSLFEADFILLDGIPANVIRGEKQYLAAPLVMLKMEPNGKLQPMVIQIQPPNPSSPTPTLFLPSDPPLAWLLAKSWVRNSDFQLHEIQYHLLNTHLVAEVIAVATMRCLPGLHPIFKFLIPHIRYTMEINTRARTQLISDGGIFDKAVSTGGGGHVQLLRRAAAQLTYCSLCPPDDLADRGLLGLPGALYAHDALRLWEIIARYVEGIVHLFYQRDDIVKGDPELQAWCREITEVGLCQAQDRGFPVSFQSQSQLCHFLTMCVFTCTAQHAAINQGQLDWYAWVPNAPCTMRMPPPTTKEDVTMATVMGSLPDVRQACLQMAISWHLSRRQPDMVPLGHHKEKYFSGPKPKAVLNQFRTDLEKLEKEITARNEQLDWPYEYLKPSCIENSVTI
#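 Hydroperoxide product was detected by ferrous iron/xylenol orange as the 573 to 405 nm absorbance ratio. Arachidonic acid at 40 uM (final) was turned over for 30 min at room temperature by 150 nM human 12hLO, pH 7.0 Hepes buffer, after 15 min compound preincubation.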
# SW480 rerep: inducers of DNA re-replication in SW480 colon cancer cells; SW480 DNA re-replication, Hoechst DNA content imaging, 48 h; 1.8% of 340,000 active; Potency, µM (titrated, usually from 46.1 µM), actives largely listed as activators; also: nearly all actives have a fitted effect of over 55% in size
#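 Readout is total intensity of Hoechst-stained nuclei, excited at 405 nm and collected at 500-530 nm. Compound treatment lasted 48 hr at 37 C in 5% CO2 before staining.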
# KB-V1 cytotox: KB-V1 MDR subline cytotoxicity. KB-V1 MDR cells viability, CellTiter-Glo, 72 h. Potency, µM (highest dose often 46.1 µM), most hits filed as cytotoxic. 3.4% of 400,000 active; also: nearly all actives have a fitted effect of over 60% in size
#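 Following 72 h at 37 degrees C with compound, KB-V1 cell viability was read by CellTiter-Glo luminescence, medium being phenol-red-free DMEM plus 10% FBS; concentration-response parameters came from normalized, curve-fitted qHTS data.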
# KB-3-1 cytotox: KB-3-1 parental cell cytotoxicity; Potency, µM (series often up to 46.1 µM), most hits filed as cytotoxic; 1.4% of 400,000 active; KB-3-1 viability, CellTiter-Glo ATP luminescence, 72 h; also: nearly all actives have a fitted effect of over 60% in size
#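 Cytotoxicity measured as CellTiter-Glo luminescence after 72 h at 37 C. Compound titrations were pinned onto drug-naive KB-3-1 parental adenocarcinoma cells grown in DMEM with 10% FBS, and normalized data fitted to concentration-response curves.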
# Numbers stand for hits; – = inactive; ? = inconclusive; · = no result given; ! = a repeat was not active; [ ] = another dose, or the depositor's remark. Unless noted, calls follow the shape of the dose curve; as a rule, active = well fitted curve in the direction sought with a large enough effect; inconclusive = small, poorly fitted or top-dose-only effect, or another doubt; inactive = no such curve, though single readings can be large; an effect the other way counts as inactive or inconclusive.
SMILES,PINK1 expr mod,MCF10A rereplic,12-LOX inh,SW480 rerep,KB-V1 cytotox,KB-3-1 cytotox
CCOc1ccc(OCC)c(NC(=O)c2nnn(CC(=O)Nc3cc(C)cc(C)c3)c2N)c1,–,18µM,–,?,–,–
Fc1ccc(N=Cc2ccc3ncccc3c2)c(Cl)c1,·,·,–,·,·,·
O=C(c1cccs1)N(Cc1cc2ccccc2[nH]c1=O)c1ccccc1,–,–,–,–,5.17µM,?
Cc1ccccc1S(=O)(=O)NCC1CCCO1 (stereo unspecified),–,–,–,26µM,–,–
COC(=O)c1cc2c(ccn2-c2ccc(F)cc2)n1Cc1ccc(OC(C)=O)cc1,–,?,?,–,?,–
CC(C)Oc1ccc(F)cc1-c1cc(C(=O)NCc2ccc(C(F)(F)F)cc2)[nH]n1,–,·,–,·,–,–
COc1ccc(N2CC(C(=O)Nc3c(C)nn(C)c3C)CC2=O)cc1 (stereo unspecified),·,·,–,·,·,·
N#Cc1c(N)n(C2OC(CO)C(O)C2O)c2ncnc(N)c12 (stereo unspecified),–,0.23µM,–,?,0.21µM,0.23µM
CC(C)(C)c1cc(C(=O)NNc2ccc(OC(F)(F)F)cc2)n(Cc2ccccc2)n1,–,18µM,?,–,?,–
O=C/C(=C\Nc1ccccn1)c1nc2cc(Cl)ccc2o1,–,16µM,–,–,–,–
CN(C)c1ccc(/C=C2\SC(=S)N(Nc3ncc(C(F)(F)F)cc3Cl)C2=O)cc1,18µM,–,–,?,–,–
CCC(C(=O)Nc1nnc(COC)s1)c1ccccc1 (stereo unspecified),·,·,–,·,·,·
CCOc1ccc(OCC)c(NC(=O)C2CCN(c3ncccn3)CC2)c1,–,–,–,–,9.2µM,–
COc1cccc(NC(=O)Cc2csc(COc3cccc(C)c3)n2)c1,–,·,–,·,–,–
Cc1cc(=O)[nH]c2ccc(O)cc12,·,·,·,·,–,–
COCCn1c(C2CCCCC2)nc2sc3ccccc3c(=O)c2c1=O,–,–,–,–,4.1µM,–
CCc1cccc(C)c1NC(=O)CCCSc1nc2ccccc2s1,–,?,–,–,?,–
CCOC(=O)C1CCN(Cc2cc(=O)oc3ccc(C)cc23)CC1,·,·,–,·,·,·
CCc1ccc(NC(=O)CSc2nc3ccccc3c(=O)n2CCC(=O)NC2CCCCC2)cc1,–,·,–,·,–,–
O=C(c1ccccc1F)N1CCN(c2ccc([N+](=O)[O-])c(NCc3cccnc3)c2)CC1,–,–,?,–,–,–
C=C(CN(C)C)C(=O)c1ccc(OC2OC(COC(C)=O)C(OC(C)=O)C(OC(C)=O)C2OC(C)=O)cc1 (stereo unspecified),–,?,?,5.8µM,?,?
CC(C)CCn1c(COc2ccccc2)n[nH]c1=S,–,–,16µM!,–,–,–
COc1ccc2nc(/C(C#N)=C/c3ccc(-c4cccc(Cl)c4Cl)o3)[nH]c2c1,·,·,–,·,·,·
COc1ccccc1C(=O)NNC(=S)NC(=O)c1sc2ccccc2c1Cl,–,?,–,?,–,–
Cc1ccc(C)n1C1C(=O)N(Cc2ccc(C(C)C)cc2)c2ccc(OC(F)(F)F)cc21 (stereo unspecified),·,·,15.8µM,·,·,·
O=C(NNc1nc2ccc(F)cc2s1)c1cccc(F)c1,?,–,?,–,–,?
O=C(CSc1nnc(-c2ccccc2)n1Cc1ccccc1)NNC(=O)c1ccccc1O,–,–,–,5.2µM,–,?
O=C(Nc1ccc(F)cc1F)C12CC3CC(CC(C3)C1)C2,·,·,–,·,·,·
